Assay results reported in PubChem BioAssay (NCATS).
Unmarked numbers belong to inactive results. Records with an inconclusive call do not appear. A call without a number means that no potency is given here. The source made the active and inactive calls. Calls follow the shape of the dose curve; as a rule, active = well fitted curve in the direction sought with a large enough effect; inconclusive = small, poorly fitted or top-dose-only effect, or another doubt; inactive = no such curve, though single readings can be large; an effect the other way counts as inactive or inconclusive.

How the values were obtained:
[1] = qHTS Assay for Identification of Small Molecule Antagonists for Thrombopoietin (TPO) Signaling Pathway (AID 918); settings: TPO-dependent cell signaling reporter, antagonist mode; also: potency is read from the fitted curve at half-maximal effect; nearly all actives have a fitted effect of over 60% in size
Method in brief: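 Antagonist mode at EC50 TPO (26 pM) in IL-3-free medium; murine Ba/F3 cells with human TPO receptor and GPIIb-promoter luciferase, 24 hrs at 37 C before luminescent detection.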

[2] = target: Muscarinic acetylcholine receptor M1 (Rattus norvegicus) (UniProt P08482); experiment: qHTS Assay for Antagonists of Acetylcholine Muscarinic M1 Receptor: Kinetic Measurement of Intracellular Calcium Response (AID 943); settings: M1-expressing cells, kinetic intracellular calcium fluorescence; series mostly up to 35.3 µM;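 also: Fluo-4 calcium signal as peak divided by basal fluorescence over 4 min; nearly all actives have a fitted effect of over 75% in size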
Method in brief: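 Quantitative HTS in CHO-M1 (rat receptor) cells: 10 min compound exposure ahead of 100 nM carbachol, Fluo-4 fluorescence followed 4 min, value expressed as peak-to-basal ratio.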

[3] = target: Muscarinic acetylcholine receptor M1 (Rattus norvegicus) (UniProt P08482); experiment: qHTS Assay for Antagonists of Acetylcholine Muscarinic M1 Receptor: Measurement of IP-One Response (AID 944); settings: CHO-M1 cells, IP-One HTRF, antagonist mode; series mostly up to 46.1 µM; also: nearly all actives have a fitted effect of over 75% in size
Method in brief: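 Antagonism was measured as loss of carbachol-driven (EC80) IP1 accumulation in CHO cells carrying rat M1, using a homogeneous IP-One TR-FRET kit read at 620 and 665 nm.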

[4] = target: Pyruvate kinase PKM (Homo sapiens) (UniProt P14618); experiment: qHTS Assay for Inhibitors of Human Muscle Pyruvate Kinase (AID 958); settings: purified human PKM enzyme activity; series mostly up to 57.5 µM
Method in brief: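 Enzyme was run at intermediate activity so both inhibitors and activators could be detected. ATP formed from ADP and PEP by 0.1 nM human PKM2 during a 1 h room-temperature incubation was quantified by coupled luciferase luminescence.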

[5] = target: Pyruvate kinase (Leishmania mexicana) (UniProt Q27686); experiment: qHTS Validation Assay for Activators of Leishmania Mexicana Pyruvate Kinase (AID 959); settings: purified L. mexicana pyruvate kinase, enzyme activity; series mostly up to 57.5 µM
Method in brief: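 LmPYK E451W 0.2 nM; 0.5 mM PEP, 0.1 mM ADP, 7 mM MgCl2, 50 mM KCl, imidazole pH 7.2, 0.01% Tween 20, 0.05% BSA; 1 h RT; PKLight luminescence; DMSO-normalized.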

Chain of Muscarinic acetylcholine receptor M1 (Rattus norvegicus) (P08482 whole entry, looked up): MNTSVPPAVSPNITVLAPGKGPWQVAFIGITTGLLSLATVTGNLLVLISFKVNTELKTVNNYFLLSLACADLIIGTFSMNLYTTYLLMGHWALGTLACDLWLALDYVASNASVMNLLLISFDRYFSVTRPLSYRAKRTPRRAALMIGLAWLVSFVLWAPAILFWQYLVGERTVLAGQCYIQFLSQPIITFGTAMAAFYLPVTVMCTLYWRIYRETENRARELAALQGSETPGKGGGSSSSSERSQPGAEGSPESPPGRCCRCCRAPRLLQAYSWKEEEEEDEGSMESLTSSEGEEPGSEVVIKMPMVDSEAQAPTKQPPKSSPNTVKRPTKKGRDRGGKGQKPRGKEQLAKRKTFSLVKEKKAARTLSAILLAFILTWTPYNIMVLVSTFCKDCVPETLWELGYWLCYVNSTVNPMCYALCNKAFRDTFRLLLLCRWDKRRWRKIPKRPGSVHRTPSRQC
Chain of Pyruvate kinase PKM (Homo sapiens) (P14618 whole entry, looked up): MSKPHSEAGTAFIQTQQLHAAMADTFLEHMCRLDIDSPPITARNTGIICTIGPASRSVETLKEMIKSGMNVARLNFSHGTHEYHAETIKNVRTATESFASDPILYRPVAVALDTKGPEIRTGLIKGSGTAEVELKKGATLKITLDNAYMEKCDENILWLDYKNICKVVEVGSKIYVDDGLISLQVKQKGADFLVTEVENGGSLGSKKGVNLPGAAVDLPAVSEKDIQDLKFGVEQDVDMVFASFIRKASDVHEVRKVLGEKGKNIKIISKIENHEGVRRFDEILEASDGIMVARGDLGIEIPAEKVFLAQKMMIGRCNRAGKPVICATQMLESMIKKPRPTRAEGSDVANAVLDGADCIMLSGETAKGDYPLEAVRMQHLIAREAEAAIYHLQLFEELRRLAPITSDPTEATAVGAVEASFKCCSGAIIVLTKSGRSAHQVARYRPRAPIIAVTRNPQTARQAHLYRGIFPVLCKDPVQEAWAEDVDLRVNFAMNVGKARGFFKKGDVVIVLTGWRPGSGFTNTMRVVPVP
Chain of Pyruvate kinase (Leishmania mexicana) (Q27686 2-499 E452W): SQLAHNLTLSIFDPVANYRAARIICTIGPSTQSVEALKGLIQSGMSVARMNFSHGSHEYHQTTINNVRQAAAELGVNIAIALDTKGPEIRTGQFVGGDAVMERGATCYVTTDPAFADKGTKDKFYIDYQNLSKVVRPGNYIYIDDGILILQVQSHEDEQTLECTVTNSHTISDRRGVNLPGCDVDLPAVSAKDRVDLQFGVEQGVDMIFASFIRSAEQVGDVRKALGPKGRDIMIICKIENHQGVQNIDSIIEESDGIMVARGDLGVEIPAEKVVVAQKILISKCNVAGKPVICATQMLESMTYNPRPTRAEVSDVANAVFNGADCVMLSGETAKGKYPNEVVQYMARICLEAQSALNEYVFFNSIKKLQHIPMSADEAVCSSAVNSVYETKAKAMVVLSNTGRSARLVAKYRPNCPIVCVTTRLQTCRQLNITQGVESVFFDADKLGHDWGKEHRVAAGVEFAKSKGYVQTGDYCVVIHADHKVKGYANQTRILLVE

SMILES	Potency [1]	Potency [2]	Potency [3]	Potency [4]	Potency [5]
CN1CCc2cc(O)c(O)cc2[C@H](c2ccccc2)C1	10 µM (active)				
O=C(/C=C\c1ccc(O)cc1)c1ccc(O)cc1O		inactive	inactive	15.8 µM (active)	inactive
